Source: PubChem (National Center for Advancing Translational Sciences (NCATS))
Rows were chosen to be rich in hits. Some 19% of all compounds tested hit in one or more screens of this group.
TDP1 inh – inhibitors of human tyrosyl-DNA phosphodiesterase TDP1 | recombinant TDP1, AlphaScreen DNA substrate cleavage | Potency, µM (highest dose often 130 µM), for the others: top-dose activity change, negative = inhibition, actives largely listed as inhibitors | hit rate 0.28% among 350,000 | AID 485290; also: nearly all actives have a fitted effect of over 40% in size
Target sequence (Q9NUW8 whole entry, looked up): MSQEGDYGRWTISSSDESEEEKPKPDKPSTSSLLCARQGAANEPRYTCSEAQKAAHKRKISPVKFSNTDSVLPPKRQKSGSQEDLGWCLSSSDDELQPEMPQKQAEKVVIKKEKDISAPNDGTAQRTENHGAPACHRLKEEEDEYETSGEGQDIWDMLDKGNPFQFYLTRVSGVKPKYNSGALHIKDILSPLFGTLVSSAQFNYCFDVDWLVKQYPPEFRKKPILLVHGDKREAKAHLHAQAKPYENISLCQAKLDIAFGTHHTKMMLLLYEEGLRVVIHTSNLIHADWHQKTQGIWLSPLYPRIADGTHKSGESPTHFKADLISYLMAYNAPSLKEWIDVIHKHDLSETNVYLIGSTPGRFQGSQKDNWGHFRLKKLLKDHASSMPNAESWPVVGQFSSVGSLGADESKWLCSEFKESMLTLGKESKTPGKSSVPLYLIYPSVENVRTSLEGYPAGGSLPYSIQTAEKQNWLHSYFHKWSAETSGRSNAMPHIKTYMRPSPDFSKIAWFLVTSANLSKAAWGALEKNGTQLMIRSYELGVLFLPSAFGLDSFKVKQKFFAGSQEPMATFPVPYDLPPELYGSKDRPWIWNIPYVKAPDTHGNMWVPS
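E. coli-derived human Tdp1, 1 nM final. Cpd preinc 15 min RT; substrate 15 nM final, 5 min RT; AS bead mix 10 ug/ml final, 10 min RT. Signal loss = tyrosine-FITC cleavage. No-enzyme wells = max signal.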
RORgamma inh – blocks mouse ROR gamma transcriptional activity; hit rate 5.4% among 310,000; Potency, µM (titrated, usually from 53.6 µM), for inactives: at the highest dose activity change, negative = inhibition, usual class: inhibitors; Drosophila S2 Gal4-RORgamma UAS-luciferase reporter, 20 h; also: nearly all actives have a fitted effect of over 60% in size
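Luciferase reporter read in Schneider cells carrying Gal4-RORγ (mouse) and UAS-Photinus luciferase; cells given compound 1 h before 700 uM copper sulfate induction, then incubated 20 h at ambient temperature.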
TDP1 cell CPT – DT40-hTDP1 cell growth loss with CPT; chicken DT40 Tdp1-/-;hTDP1 cells + 20 nM CPT, ATP luminescence, 48 h; Potency, µM (doses to about 46.2 µM), for the others: top-dose activity change, negative = growth inhibition, actives largely listed as inhibitors; hit rate 12% among 420,000; AID 686979; also: nearly all actives have a fitted effect of over 55% in size
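Cell growth measured by CellTiter-Glo luminescence after a minimum 48 h, 37 C compound exposure with 20 nM CPT in Tdp1-knockout DT40 cells stably expressing hTDP1, seeded 400/well; qHTS titration format.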
VP16 counter – Gal4-VP16 reporter inhibition counter-screen. Drosophila S2 Gal4-VP16 UAS-luciferase, luminescence, 20 h. Potency, µM (series often up to 53.6 µM), for the others: at the top dose activity, negative = inhibition, usual class: inhibitors. hit rate 3.5% among 310,000;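 also: Gal4-VP16 expression switched on by copper sulfate through the metallothionein promoter; nearly all actives have a fitted effect of over 50% in size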
DT40 TDP1 no CPT – qHTS for Inhibitors of human tyrosyl-DNA phosphodiesterase 1 (TDP1): qHTS in cells in absence of CPT | Potency, µM (doses to about 46.2 µM), inactives show top-dose activity change, negative = growth inhibition, usual class: inhibitors | hit rate 15% among 420,000 | AID 686978, 2013 | DT40 Tdp1-/- hTDP1 cells, no CPT, ATP luminescence, 48 h; also: nearly all actives have a fitted effect of over 55% in size
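No-CPT arm: Tdp1-/-;hTDP1 DT40 cells (400/well) plus compounds, incubated ≥48 hr at 37 °C. Readout CellTiter-Glo luminescence.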
* = called active by the depositor; ? = inconclusive; / = no result shown; [ ] = another dose, or the depositor's remark. Calls follow the shape of the dose curve; as a rule, active = well fitted curve in the direction sought with a large enough effect; inconclusive = small, poorly fitted or top-dose-only effect, or another doubt; inactive = no such curve, though single readings can be large; an effect the other way counts as inactive or inconclusive. % is scaled to controls: 0 for no effect and ±100 for the full control effect; potency is read from the fitted curve at half-maximal effect.

SMILES	TDP1 inh	RORgamma inh	TDP1 cell CPT	VP16 counter	DT40 TDP1 no CPT
CCOCCCNC(=O)COC(=O)/C=C/c1ccc(S(=O)(=O)N2CCc3ccccc32)cc1	6%	37%	9%	-17%	4%
O=C(CCc1nc(-c2ccccc2F)no1)NCCN1CCOCC1	-2%	-11%	-30%	-2%	-20%
Cc1ccoc1C(=O)N1CCCCC1C(=O)O (stereo not given)	5%	-17%	?	6%	18µM*
CC(C)CCNc1nc2c(c(=O)n(Cc3cccc(F)c3)c(=O)n2C)n1C	-3%	?	26µM*	-1%	?
C[C@H]1CCC/C=C/[C@@H]2C[C@H](O)C[C@H]2[C@H](O)[C@H](S(=O)c2ccc(O)cc2)CC(=O)O1 (stereo not given in full)	/	/	0.58µM*	/	0.73µM*
Cc1ccccc1CNC(=O)C1=Cc2ccccc2OC1	-2%	/	?	/	?
CN(C)CCCNC(=O)Cc1ccc(Br)cc1	-1%	?	3%	10%	9%
Cc1cc(C(=O)NC2=NCCS2)c2ccccc2n1	-5%	?	5%	-15%	4%
CC(NC(=O)c1cc(-c2ccc(Cl)cc2)on1)c1ccccc1 (stereo not given)	0%	/	?	/	?
c1cc(Nc2cccc3nccnc23)c2nccnc2c1	5%	0.28µM*	-19%	1.1µM*	-21%
CCOC(=O)c1sc(N/N=C/c2ccccc2)nc1C	3%	?	?	?	?
CC[C@H]1C(c2cccc(Cl)c2)=NN(c2ccccc2)[C@@H]1CO	?	?	/	32µM*	/
S=C(NCc1ccncc1)Nc1ccccc1	-8%	18%	2%	2%	?
COC(=O)Cn1c(C(O)c2ccccc2)nc2ccccc21 (stereo not given)	/	0%	19%	-2%	-1%
S=C(N/N=C/c1ccc(Cl)cc1)N1CCOCC1	8%	0.35µM*	0.0092µM*	1.8µM*	0.018µM*
COC(=O)CCNCCSc1nnc(-c2ccco2)n1Cc1ccccc1	/	-6%	12µM*	-17%	8.2µM*
CN(C)c1ccc(CN2CCC(C(=O)NC(c3ccc(Cl)cc3)c3cnccn3)CC2)cc1 (stereo not given)	/	/	21µM*	/	16µM*
CCc1ccc2[nH]c(C(=O)Nc3ccc4c(c3)OCO4)cc2c1	/	2%	-6%	1%	?
CC/C(O)=C(\C#N)c1nnc2n1CCCCC2	4%	13µM*	-15%	?	1%
FC(F)(F)c1ccccc1NC(=S)Nc1ccccc1	/	?	-1%	-2%	-9%
Cc1c(C#N)c(NC(=O)CCl)n(Cc2ccccc2)c1C	5%	?	2.6µM*	?	2.6µM*
CCS/C(N)=N/N=C/c1cc(C)ccc1O	7%	0.71µM*	0.58µM*	2µM*	0.82µM*
Cc1cc(C(C)(C)C)cc(S(=O)(=O)NCCc2ccncc2)c1C	/	9%	?	-10%	?
Fc1ccccc1/C=N/Nc1nc(N2CCCCC2)nc(N2CCCCC2)n1	-4%	-35%	-15%	4%	?
CN(C(=O)CCCN1C(=O)c2ccccc2C1=O)C1CCCCC1	2%	/	2%	/	0%
SMILES	TDP1 inh	RORgamma inh	TDP1 cell CPT	VP16 counter	DT40 TDP1 no CPT
CN(CC1CCCO1)S(=O)(=O)c1ccc(C(=O)Nc2nc(-c3ccccn3)cs2)cc1 (stereo not given)	8%	7.9µM*	1.5µM*	11µM*	1.8µM*
CCOc1ccc(/C=N/Nc2nc(C)cs2)c(O)c1	/	1.4µM*	10µM*	2.2µM*	?
Cc1cc2c(cc1C)C(c1ccccc1OC(C)C)CC(=O)N2 (stereo not given)	5%	11%	?	3%	?
Oc1ccc(/C=N/Nc2ccnc3cc(Cl)ccc23)cc1O	9%	?	13µM*	?	13µM*
CCc1cc(=O)n2[nH]c(C)c(-c3ccc(OC)cc3)c2n1	1%	9%	-7%	-6%	-30%
CCS(=O)(=O)c1c([N+](=O)[O-])ncn1C	-3%	?	5.2µM*	10µM*	7.3µM*
O=C(NC1=NCCS1)C1CC(=O)N(c2ccc(F)cc2)C1 (stereo not given)	0%	8%	-8%	1%	-22%
CCOc1ccc(/C=N/Nc2cc(N3CCOCC3)ncn2)c(O)c1	/	/	5.8µM*	/	5.8µM*
COc1ccc(NC(=O)CN2CCN(CC(=O)Nc3ccccc3Cl)CC2)cc1Cl	3%	18%	15µM*	4%	12µM*
CC(=O)[C@@H]1[C@@H]2C(=O)N(c3ccc(F)c(Cl)c3)C(=O)[C@@H]2C2c3ccccc3C=CN21 (stereo not given in full)	3%	1%	/	-6%	/
CC(=O)NC(CC(=O)NCCN1C(=O)S/C(=C\c2ccccc2)C1=O)c1ccccc1 (stereo not given)	0%	-2%	21µM*	5%	?
CC(=O)N1NC(=Nc2ccccc2)SC1(C)C	-2%	-16%	?	?	16µM*
CCOc1c(Br)cc(Br)cc1/C=C1\SC(N)=NC1=O	1%	-10%	0%	0%	4%
CCOc1cc(/C=C/c2ccc3cccc([N+](=O)[O-])c3n2)ccc1O	4%	22%	?	-2%	18µM*
COc1ccc(CCC(C)NCc2ccc(Cl)c(Cl)c2)cc1 (stereo not given)	3%	/	-28%	/	-12%
CC1CCc2c(sc3ncn4c(SCC(=O)NCc5ccco5)nnc4c23)C1 (stereo not given)	-2%	6%	?	-2%	21µM*
Cc1c(OC(C)C(=O)NCCN2CCOCC2)ccc2c3c(c(=O)oc12)CCCC3 (stereo not given)	4%	-19%	-5%	-2%	3%
CN(C(=O)COC(=O)c1ccc(Cl)nc1)c1c(N)n(Cc2ccccc2)c(=O)[nH]c1=O	-2%	/	-2%	/	-2%
O=C(Nc1nccs1)c1cc2sccc2n1Cc1ccc(Cl)cc1	3%	-36%	-26%	-20%	-24%
COc1ccc(N(CC(=O)NC2CCCCCC2)S(=O)(=O)c2c(C)nn(C)c2C)cc1	5%	9%	?	0%	-26%
